In PubChem BioAssay (NCI) one finds growth inhibition data, which are given here for 39 molecules.

Where “and” joins values, the source holds several entries; their conditions need not be identical. Equal values may be shown once. About 79,000 compounds went through this panel and 15% of them were active in at least one assay; those are over-represented in the sample as a whole. Values without a mark were called inactive. Calls of active or inactive are those of the source. Rule as the data show it: active = growth inhibition above about 70%; inactive = the rest.

Assay [1] in a line: NCI Yeast Anticancer Drug Screen. Data for the rad50 strain (AID 155).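 Also: 0% = growth of vehicle-only cultures of the same strain.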 The note with it: S. cerevisiae rad50 strain growth inhibition; at 50.0 µM; active compounds read high. Put shortly:
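A DNA repair-deficient yeast mutant serves as the test organism; compound-induced growth inhibition is calculated against vehicle-treated cells.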

Assay [2] can be described thus: NCI Yeast Anticancer Drug Screen. Data for the mec2-1 strain (AID 157). The note with it: S. cerevisiae mec2-1 strain, at 50.0 µM, active compounds read high. Put shortly:
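Cells of the genetically defined mec2-1 yeast strain are incubated with test compound. Inhibition of growth is calculated against vehicle-treated controls.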

Assay [3] can be described thus: NCI Yeast Anticancer Drug Screen. Data for the sgs1 mgt1 strain (AID 161).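 Also: 0% = growth of cultures given vehicle only.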 The following applies: S. cerevisiae sgs1 mgt1 strain, at 50.0 µM, active compounds read high. The procedure, abridged:
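Inhibition of yeast growth, normalised to vehicle-treated controls, is reported for a strain bearing genetic alterations in DNA damage repair.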

Assay [4] in a line: NCI Yeast Anticancer Drug Screen. Data for the cln2 rad14 strain (AID 165).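 Also: 0% = growth equal to vehicle treated cultures.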 The note with it: S. cerevisiae cln2 rad14 strain, at 50.0 µM, active compounds read high. Put shortly:
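The screen exposed genetically defined yeast (cln2 rad14) to test compounds and scored growth inhibition relative to vehicle-treated controls.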

Assay [5] can be described thus: NCI Yeast Anticancer Drug Screen. Data for the bub3 strain (AID 167). The following applies: S. cerevisiae bub3 mutant strain, at 50.0 µM, active compounds read high. Put shortly:
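Inhibition values come from growth of compound-treated mutant yeast normalised to vehicle-treated controls.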

Assay [6] in a line: NCI Yeast Anticancer Drug Screen. Data for the mlh1 rad18 strain (AID 175). The note with it: S. cerevisiae mlh1 rad18 strain growth inhibition; at 50.0 µM; active compounds read high. The procedure, abridged: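 Compound-treated yeast growth, normalised to vehicle controls. Strain bears defined DNA repair mutations.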

`c1ccc([As]2[As](c3ccccc3)[As](c3ccccc3)[As]2c2ccccc2)cc1` (centres undefined): the growth inhibition was 99.5% (active) in assay [1]; 99.8% (active) in assay [2]; 99.8% (active) in assay [3]; 98.1% (active) in assay [4]; 99.2% (active) in assay [5]; 99.5% (active) in assay [6].

Consider `NC(CCl)=NC1CN2CCC1CC2` (centres undefined), for which the growth inhibition in assay [1] was -22.5%; in assay [2] it was -20.4%; in assay [3] it was -13.2%; in assay [4], 5.9%; in assay [5], -32.1%; in assay [6], -7.15%.

Turning to `O=[N+]([O-])c1cccc2cccc([N+](=O)[O-])c12`, the growth inhibition in assay [1] is -7.45%; in assay [2], -28.1%; in assay [3], -10.3%; in assay [4] it was -86.7%; in assay [5], -35%; in assay [6], 11.3%.

Turning to `CS/C([S-])=N/N=C(C)C.CS/C([S-])=N/N=C(C)C.[Pt+2]`, the growth inhibition in assay [1] was 9.1%; in assay [2], 1.45%; in assay [3] it was 0.7%; in assay [4], -41.3%; in assay [5], -0.8%; in assay [6], -9.9%.

In the case of `NC(Cc1ccccc1)c1nccs1` (centres undefined), the growth inhibition in assay [1] was -8.95%; in assay [2] it was -26.6%; in assay [3] it was -7.65%; in assay [4], 11.2%; in assay [5], -30.1%; in assay [6], -2.6%.

`C/C=C/C1(CCCC)C(=O)NC(=O)NC1=O`: the growth inhibition in assay [1] was 9.8%; in assay [2] it was 3.35%; in assay [3], 4.15%; in assay [4], 8.75%; in assay [5], -2.6%; in assay [6], -20.8%.

Take `COc1ccc2c3c([nH]c2c1)C(C)N(C)CC3` (centres undefined): the growth inhibition in assay [1] is 16.4%; in assay [2], 1.85%; in assay [3] it was -10.7%; in assay [4] it was -5.05%; in assay [5], 43.4%; in assay [6], -16.9%.

On to `O=[N+]([O-])c1ccc(/C=C/c2ccc(Cl)c(S(=O)(=O)F)c2)c(Cl)c1`, for which the growth inhibition is 15.6% in assay [1]; -4.95% in assay [2]; -1.7% in assay [3]; 2.45% in assay [4]; 13% in assay [5]; -6.3% in assay [6].

For the molecule `O=P(O)(O)C(O)c1ccccc1` (centres undefined), the growth inhibition was -20.1% in assay [1]; -31.9% in assay [2]; -15.4% in assay [3]; -1.9% in assay [4]; -19.2% in assay [5]; 17.6% in assay [6].

On to `Cc1cccc(C)c1[S][Pb][S]c1c(C)cccc1C`, for which the growth inhibition in assay [1] was -0.6%; in assay [2] it was -3.75%; in assay [3] it was -7.9%; in assay [4], -0.75%; in assay [5], -2.05%; in assay [6], -17.4%.

`O=C(Cc1ccccc1)Nc1ccc(Cl)cc1C(=O)c1ccccc1`: the growth inhibition in assay [1] was 1.95%; in assay [2], 44.2%; in assay [3], 40.1%; in assay [4], -18.3%; in assay [5], 23.1%; in assay [6], 36.7%.

Take `COc1ccc2c(c1O)-c1cc(O)cc3c1C(C2)NCC3` (centres undefined): the growth inhibition in assay [1] is 13.7%; in assay [2] it was 21.8%; in assay [3], -12.5%; in assay [4] it was 7.25%; in assay [5], 8.65%; in assay [6] it was 30.9%.

Take `[CH3][Sn]([CH3])([n]1cnc2ccccc21)[n]1cnc2ccccc21`: the growth inhibition was 0.85% in assay [1]; 9.9% in assay [2]; 12.2% in assay [3]; -4.85% in assay [4]; 0.1% in assay [5]; -3.45% in assay [6].

`O=C(O)CC(=O)O.[Co+2].[NH-]CC(=O)O.[NH-]CC(=O)O`: the growth inhibition in assay [1] was 15.4%; in assay [2], -6.65%; in assay [3] it was 10.2%; in assay [4], 0.8%; in assay [5] it was -0.9%; in assay [6] it was -15.9%.

Take `CCCCOP(=S)(Nc1ccccc1)OCCCC`: the growth inhibition is 91% (active) in assay [1]; 40.7% in assay [2]; 81.8% (active) in assay [3]; 42% in assay [4]; 73.5% (active) in assay [5]; 82.2% (active) in assay [6].

Regarding `O=C(Cl)C1CCC1`, the growth inhibition was 11% in assay [1]; -5.35% in assay [2]; 10.1% in assay [3]; -4.65% in assay [4]; -7% in assay [5]; 16.1% in assay [6].

Take `O=NN1CCOC1=NC1CCCCC1`: the growth inhibition in assay [1] was -3.65%; in assay [2], -12.2%; in assay [3], -11.2%; in assay [4], -63%; in assay [5] it was -22.7%; in assay [6], -9%.

In the case of `O=NNc1ncccn1`, the growth inhibition in assay [1] is -20.2%; in assay [2], -11.7%; in assay [3], 3.7%; in assay [4], 4.3%; in assay [5], -0.2%; in assay [6], -23%.

As to `COCCCNCCCN1CC1`, the growth inhibition in assay [1] is 2.25%; in assay [2] it was -4.4%; in assay [3], -6.9%; in assay [4], -22.7%; in assay [5] it was -22.4%; in assay [6], 10.1%.

`CN1CCc2cc3c(cc2C1)OCO3`: the growth inhibition in assay [1] was -22.9% and -14.8%; in assay [2] it was 2.5% and -16.9%; in assay [3], -12.9% and 8.55%; in assay [4] it was -22.6% and 7.65%; in assay [5], -5.85% and 2.45%; in assay [6], -17.9% and 28.6%.

For `C[Si](C)(OC(=O)N(CCCl)CCCl)O[Si](C)(C)OC(=O)N(CCCl)CCCl`, the growth inhibition was 14.8% in assay [1]; 1.05% in assay [2]; -33.6% in assay [3]; -11.4% in assay [4]; -31% in assay [5]; -45.6% in assay [6].

As to `O=C(O)Cc1ccc([N+](=O)[O-])cc1[N+](=O)[O-]`, the growth inhibition in assay [1] is 3.55%; in assay [2] it was -13.6%; in assay [3], -7.25%; in assay [4] it was -27.2%; in assay [5] it was 0.05%; in assay [6], -2.6%.

In the case of `COc1ccc2c(c1O)CNCC2c1ccc(O)cc1O` (centres undefined), the growth inhibition in assay [1] was 0.6%; in assay [2], -12%; in assay [3], -7.25%; in assay [4] it was -11.9%; in assay [5], -24.8%; in assay [6], -2%.

In the case of `Cc1c(O)c(O)c(C)c(CCN)c1O`, the growth inhibition was 15.4% in assay [1]; 19.8% in assay [2]; 22.1% in assay [3]; -26.8% in assay [4]; 25.1% in assay [5]; 27.9% in assay [6].

Regarding `CC(CCF)C(N)C(=O)O` (centres undefined), the growth inhibition in assay [1] is 1.8% and -0.7%; in assay [2], 28.9% and 5.4%; in assay [3], 28.9% and -9.4%; in assay [4], -0.8% and -0.2%; in assay [5], 43% and 20.7%; in assay [6], 19.5% and -7.8%.

As for `O=c1c2cc(Br)cc(Br)c2[nH]c(=S)n1-c1ccccc1`, the growth inhibition in assay [1] was -2.45%; in assay [2], 31.4%; in assay [3] it was 21.5%; in assay [4], 21.4%; in assay [5] it was 27.6%; in assay [6], 19.8%.

For `CCC(=O)O[C@H]1CC[C@H]2[C@@H]3CCC4=C/C(=N/NC(=O)c5cccc6c(=O)c7ccccc7[nH]c56)CC[C@]4(C)[C@H]3CC[C@]12C`, the growth inhibition in assay [1] is 13.7%; in assay [2], 15.5%; in assay [3], -16.4%; in assay [4], -8.75%; in assay [5], -17.2%; in assay [6], -7.95%.

Consider `O=P(O)(O)c1ccccc1.[Zn+2]`, for which the growth inhibition in assay [1] was 13.9%; in assay [2], 16.4%; in assay [3], -0.45%; in assay [4] it was -14%; in assay [5] it was 18.1%; in assay [6], 24.2%.

For `NC1CCCCC1.[O]=[Ge].[O]=[Ge].[O]=[Ge][OH].[O]=[Ge][OH]`, the growth inhibition was -26.9% in assay [1]; -10.9% in assay [2]; -10.8% in assay [3]; 13.1% in assay [4]; 12.9% in assay [5]; 4.95% in assay [6].

As to `CCC(CO)N=Cc1ccccc1O.CCC(CO)N=Cc1ccccc1O.[Ni]` (centres undefined), the growth inhibition in assay [1] is 40%; in assay [2] it was 1.3%; in assay [3], 31.9%; in assay [4], -44.1%; in assay [5] it was 8.7%; in assay [6], 25.5%.

On to `c1ccc(-c2cccc(-c3ccccc3)c2)cc1`, for which the growth inhibition in assay [1] was 30.1%; in assay [2] it was 15.3%; in assay [3], 31.3%; in assay [4], -0.6%; in assay [5], 24.6%; in assay [6] it was 44%.

For `CCOP(=O)(CN(CCO)CCO)OCC`, the growth inhibition in assay [1] was -5.85%; in assay [2], 12%; in assay [3], 11.4%; in assay [4], 0%; in assay [5] it was -6.5%; in assay [6] it was 4.25%.

Regarding `O=C1C(=O)c2ccccc2C(O)=C1CN(CCCl)CCCl`, the growth inhibition is 31.6% in assay [1]; 17.9% in assay [2]; 27.2% in assay [3]; -21.9% in assay [4]; 30.8% in assay [5]; 29.8% in assay [6].

Turning to `Cc1csc(CP(=O)(OC(C)C)OC(C)C)n1`, the growth inhibition in assay [1] was -22.6%; in assay [2], -47%; in assay [3], -21.6%; in assay [4], -13.2%; in assay [5], 3.35%; in assay [6] it was -5.8%.

For the molecule `CNC(Cc1ccccc1)c1ccc(OC)cc1` (centres undefined), the growth inhibition is 27.1% in assay [1]; 17.2% in assay [2]; 32.3% in assay [3]; 5.75% in assay [4]; 34.6% in assay [5]; 35.6% in assay [6].

Turning to `N#CC(C#N)=Cc1ccc(Cl)cc1`, the growth inhibition is 13.6% and 9.25% in assay [1]; -2.05% and -21.4% in assay [2]; 8.5% and 19.9% in assay [3]; 3.45% and -9.95% in assay [4]; -8.1% and 0.15% in assay [5]; 20.7% and 20.1% in assay [6].

As to `COc1ccc(C(c2c(O)c3ccccc3oc2=O)c2c(O)c3ccccc3oc2=O)cc1`, the growth inhibition in assay [1] is -15.3%; in assay [2], -0.35%; in assay [3], -14.4%; in assay [4] it was -18.2%; in assay [5], 1%; in assay [6], -0.7%.

Regarding `CC(C)CCC[C@@H](C)[C@H]1CC[C@H]2[C@@H]3CC=C4C[C@@H](OC(=O)Cl)CC[C@]4(C)[C@H]3CC[C@]12C`, the growth inhibition was -24.1% in assay [1]; -24.9% in assay [2]; -14.7% in assay [3]; 1.7% in assay [4]; -2.7% in assay [5]; -13.4% in assay [6].

For the molecule `S=P(c1ccccc1)(N1CCOCC1)N1CCOCC1`, the growth inhibition in assay [1] was 7.8%; in assay [2] it was -9.85%; in assay [3] it was 7.65%; in assay [4] it was -16.4%; in assay [5], 13.4%; in assay [6], -1.9%.
